In PubChem BioAssay (NCI):
Values joined by “and” are separate entries in the source; they are usually repeats but may differ in a detail not shown here. Equal values may be shown once. Compounds without any hit were thinned out: in the full panel of roughly 83,000, 20% have a hit.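 A percent growth of 40 corresponds to 60% growth inhibition; 0 means no net growth; -100 means all cells died. Active threshold: below 10.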 Unmarked numbers belong to inactive results. Active and inactive are the calls of the source.

Columns and labels:
Test in all cases: NCI-60 one-dose screen, 48 h (100 = growth as untreated, 0 = no growth, -100 = all killed)
Details in all cases: 10 µM unless noted
[1] = system: T-47D breast
[2] = system: BT-549 breast
[3] = system: MDA-MB-435 melanoma
[4] = system: SW-620 colon
[5] = system: MCF7 breast
[6] = system: HCT-116 colon
[7] = system: HCC-2998 colon
[8] = system: KM12 colon
[9] = system: MDA-MB-468 breast

| SMILES | growth [1] | growth [2] | growth [3] | growth [4] | growth [5] | growth [6] | growth [7] | growth [8] | growth [9] |
| --- | --- | --- | --- | --- | --- | --- | --- | --- | --- |
| N/C(=N\c1nc2ccc([N+](=O)[O-])cc2s1)NC(=O)Nc1ccccc1Cl | 26.2% | 25.9% | 5.83% (active) | 21.4% | 36.5% | -2.76% (active) | 86.6% | 38.6% | 0% (active) |
| COC(=O)c1cccc(Oc2ccc(NC(=O)Nc3cc(C(F)(F)F)ccc3F)cc2)c1 | 47% | 64.7% | 92.4% | 89.7% | 61.8% | 60.7% | 96.9% | 75.3% | 71.5% |
| COc1ccc(NC(=O)Cn2c(/C=C/c3ccc([N+](=O)[O-])cc3)nc3ccccc3c2=O)cc1 | 56.1% | 106% | 84.2% | 70.5% | 73.9% | 35.6% | 67.5% | 82.7% | 52% |
| C/C(=N/O)c1ccc(NC(=O)CSc2nnc(-c3ccc(-c4nc5ccc(Cl)cc5[nH]4)cc3)o2)cc1 | 11.8% | 14.2% | -32.9% (active) | -54.9% (active) | 3.95% (active) | 4.71% (active) | 71.2% | 2.42% (active) | 64.9% |
| Cc1[nH]nc2ccc3nc(-c4cnn(CCO)c4)c4c(c3c12)CCCC4 | 34.5% | 46.3% | 18.7% | 29% | 52.6% | 33.8% | 45.6% | 18.8% | -0.783% (active) |
| O=C(NNC(=S)NCCc1ccccc1)c1ccc(OCc2nc3ccc(Cl)cc3[nH]2)cc1 | 39.4% | 61.5% | 84.3% | 129% | 34.2% | 64.3% | 104% | 63% | 61.4% |
| NS(=O)(=O)c1ccc(N2N=C(c3ccc(NC(=O)Nc4ccccc4)cc3)CC2c2ccc(Br)cc2)cc1 (configuration not stated) | -73.8% (active) | -81.1% (active) | -93.8% (active) | -3.46% (active) | -79.1% (active) | -68.1% (active) | -100% (active) | -15.7% (active) | -95% (active) |
| COc1ccc(C(=O)c2c(N)c(C#N)cn2-c2ccc([N+](=O)[O-])cc2)cc1 | 90.1% | 113% | 81.1% | 105% | 95.1% | 106% | 101% | 105% | 109% |
| C=CCSc1nnc(-c2c(C)nc3sccn23)o1 | 79.4% | 65.2% | 101% | 97% | 70.8% | 94% | 110% | 101% | 5.74% (active) |
| c1n[nH]cc1-c1nc2ccc3[nH]ncc3c2c2c1CC1(CC2)COC1 | 26.8% | -7.9% (active) | 30.7% | 8.89% (active) | 62.4% | 15.4% | 60.4% | 56.7% | -24.5% (active) |
| O=C(c1ccc(Cl)cc1)C1[C@H](c2ccccc2Cl)[C@@H](c2ccccc2)NC12C(=O)Nc1ccc(Cl)cc12 (some centres not stated) | -71.1% (active) | -87.2% (active) | -87.5% (active) | -61.5% (active) | -37.7% (active) | -89.3% (active) | -85.6% (active) | -48% (active) | -52.5% (active) |
| O=C(N/N=C/c1ccc(B(O)O)s1)c1[nH]c2ccc(Br)cc2c1-c1ccccc1 | -77% (active) | -76.2% (active) | -75.1% (active) | -74% (active) | -67.1% (active) | -62.9% (active) | -97.7% (active) | -36.5% (active) | -95.9% (active) |
| NC(=O)c1ccc(-c2ccc3ncnc(N4CCc5cc(F)c(Cl)cc54)c3c2)cn1 | 28% | 61.1% | 95.9% | 94.2% | 37.7% | 63.6% | 89.7% | 96.1% | -7.37% (active) |
| CS(=O)(=O)Nc1cccc(-n2c(COc3ccc(OC(F)(F)F)cc3)nc3ccccc32)c1 | 62.2% and 85% | 98% and 96.5% | 102% and 103% | 97.3% and 108% | 65.6% and 102% | 85.9% and 104% | 114% and 113% | 91.9% and 101% | 107% and 106% |
| COc1ccc(/C=C/c2nc3ccccc3c(=O)n2CC(=O)Nc2ccccc2)cc1 | -20.4% (active) | 98.5% | 85.2% | 61.6% | 54.9% | 21% | 80.2% | 66.9% | 55.7% |
| NCCCCn1c(SCCc2c[nH]c3ccccc23)nnc1-c1ccc2ccccc2n1 | -63.4% (active) | 54.5% | -75% (active) | -73.1% (active) | -88.8% (active) | -94.1% (active) | -90.2% (active) | 13.1% | -87.1% (active) |
| COc1ccc(-c2cc(C(=O)N=Nc3c(O)[nH]c4ccc(Cl)cc34)c3ccccc3n2)cc1 | 102% | 107% | 44.4% | 7.42% (active) | 19.2% | 65.6% | 19.3% | 28% | 74.9% |
| COc1ccc(-c2cc(-c3cc(OC)c(OC)c(OC)c3)[nH]c(=O)c2C#N)cc1 | 34.6% | 70.5% | 73.6% | 93.4% | 86.2% | 34.7% | 67.1% | 75.8% | 79.8% |
| COc1ccccc1NC(=O)N/N=C/c1c[nH]c2ccccc12 | 36.2% | 15.5% | -22.8% (active) | 35.9% | 6.55% (active) | 10.4% | 6.44% (active) | 3.61% (active) | -6.01% (active) |
| NS(=O)(=O)c1cccc(Nc2nc(SCC(=O)c3ccc(F)cc3)nc3ccccc23)c1 | -7.28% (active) | -5.16% (active) | -18% (active) | 27.4% | 2.1% (active) | 5.03% (active) | 16% | -1.98% (active) | -9.09% (active) |
| O=C(Nc1ccc(-c2ccc3c(c2)NC(=O)/C3=C\c2ccc[nH]2)cc1)Nc1ccc(Cl)c(Cl)c1 | 18.8% | 40.5% | 62.6% | 16.7% | 9.81% (active) | 35.3% | 83.5% | 8.6% (active) | -16.8% (active) |
| COc1c(B(O)O)cc(F)cc1-c1nc2ccc3[nH]ncc3c2c2c1COCC2 | 62.6% | -7.9% (active) | 87.1% | 34.3% | 44.7% | 19.8% | 80.3% | 70.2% | 41.9% |
| O=C1N/C(=N\c2nccs2)S/C1=C\c1ccc([N+](=O)[O-])cc1 | 15.2% | 35.5% | 22.2% | 20.9% | 9.68% (active) | -1.76% (active) | 22.7% | 14.2% | -14.6% (active) |
| COc1ccc(NC(=O)Cn2c(/C=C/c3cccc(Br)c3)nc3ccccc3c2=O)cc1 | -16.6% (active) | 56.1% | 67% | 32.2% | 34.2% | 26.2% | 84.5% | 87.7% | 77.6% |
| CS(=O)(=O)c1ccc(-n2nc(C(=O)NCc3ccccc3)cc2-c2ccc(Cl)cc2)cc1 | 66.6% | 143% | 91.7% | 99.8% | 70.1% | 69.6% | 99.4% | 89.2% | 86.7% |
| COc1cc2cc(C(=O)N3C[C@@H](CCl)c4c3cc(OC(=O)N(C)CCSSCCN3CCOCC3)c3ccccc43)[nH]c2c(OC)c1OC | -6.52% (active) | -58.5% (active) | -41.2% (active) | 6.21% (active) | -33.5% (active) | -12.9% (active) | -58.7% (active) | -31.1% (active) | -77.3% (active) |
| C=CC[n+]1cccc2c3ccccc3ccc21 | 27% | 9.92% (active) | 61.3% | 45.1% | 25.2% | 48.6% | 55.7% | 20.2% | -9.82% (active) |
| N#Cc1c(-c2ccc(F)cc2)nc(SCc2ccccc2)nc1N1CCNCC1 | -75.9% (active) | -97.4% (active) | -83.6% (active) | -78.7% (active) | -84.7% (active) | -96.9% (active) | -64.6% (active) | -84.3% (active) | -64.3% (active) |
